The text below walks through data of PubChem BioAssay AID485344 (National Center for Advancing Translational Sciences (NCATS), 2010).

Out of some 340,000 compounds screened, about 6,900 (2%) were called active. Cut-off read from the data, not from the text of the source: active = inhibition above about 30%; inactive = below that, where a call was filed. What follows is part of a selection rich in actives, with near analogues and random picks from the rest.

Sequence of D(2) dopamine receptor (Homo sapiens) (P14416 whole entry, looked up): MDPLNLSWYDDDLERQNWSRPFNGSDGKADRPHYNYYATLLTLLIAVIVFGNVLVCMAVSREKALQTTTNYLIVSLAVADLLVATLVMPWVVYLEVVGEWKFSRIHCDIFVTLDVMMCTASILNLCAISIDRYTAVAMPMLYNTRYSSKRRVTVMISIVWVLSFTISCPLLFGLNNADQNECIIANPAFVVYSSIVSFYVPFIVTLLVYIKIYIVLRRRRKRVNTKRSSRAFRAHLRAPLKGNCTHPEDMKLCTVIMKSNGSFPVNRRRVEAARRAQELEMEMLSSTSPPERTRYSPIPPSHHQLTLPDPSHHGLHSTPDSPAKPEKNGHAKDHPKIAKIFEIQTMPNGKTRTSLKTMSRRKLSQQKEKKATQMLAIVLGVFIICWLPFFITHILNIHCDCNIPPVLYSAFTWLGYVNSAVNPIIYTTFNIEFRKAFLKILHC

The test addresses D(2) dopamine receptor (Homo sapiens) (UniProt P14416). The test can be described thus: HTS Assay for Allosteric Antagonists of the Human D2 Dopamine Receptor: Primary Screen for Antagonists. Note: 0% is about no effect. To be noted: HEK293 TREx D2 cells, calcium flux, dopamine EC80; at 10 µM; stronger effect = higher value. The essentials: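 Overnight-induced (tetracycline, 30 C) HEK293 T-REx cells carrying force-coupled D2 receive a no-wash calcium dye, then compound, then EC80 dopamine at 180 s; signals are read kinetically throughout.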
In general terms: A change in cytosolic calcium serves as a functional read-out for many receptors and channels.
The term inhibition denotes the change of the read-out against control, counted positive when it falls. Consider `COc1ccc(CN2CCCC(N3CCc4ccccc4C3)C2)c(O)c1` (stereo unspecified), for which the inhibition was -20% (inactive). With `O=C(CN1CCN(c2ccccc2O)CC1)NC(=O)NCc1ccccc1` the figure was -6.15% (inactive); with `COC(=O)c1ccc(CSc2nnc(N)s2)o1`, -17.4% (inactive); with `O=C(CNS(=O)(=O)c1ccc2ccccc2c1)Nc1ccc(F)c(F)c1F`, 6.19% (inactive). With `CCn1c(SCC(=O)Nc2nccs2)nnc1-c1ccncc1` the figure was 10.6% (inactive); with `C/C(=N\N(C)C)c1ccc(OCCOc2ccc([N+](=O)[O-])cc2)cc1`, 33.5% (active); with `CC(=O)c1cc(CN2CCC(C(=O)Nc3cccc(-c4cscn4)c3)CC2)cs1`, 10.7% (inactive). With `COc1ccccc1OCCNC(=O)C(CCSC)NC(=O)COc1ccccc1` (stereo unspecified) the figure was 0.971% (inactive). Take `COc1ccccc1N1CCN(C(=O)C2Cc3ccccc3CN2C(=O)c2ccco2)CC1` (stereo unspecified): the inhibition is -23.2% (inactive).

As for `CC(C)(C)Nc1c(N)c(=O)oc2ccccc12`, the inhibition is 33.7% (active). The value for `O=C(OCc1cc(=O)n2ccsc2n1)C1(c2ccc(Cl)cc2)CC1` was 29.3% (inactive). Turning to `O=C(CCC(=O)c1cccs1)NCc1ccccc1`, the inhibition is 34.9% (active). `CCOC(=O)c1ccccc1NC(=O)COC(=O)C(Cc1c[nH]c2ccccc12)NC(C)=O` (stereo unspecified): the inhibition was -6.93% (inactive). With `COc1ccc2c(C)cc(SCC(=O)NCC3CCCO3)nc2c1` (stereo unspecified) the figure was 0.454% (inactive). `O=C(CC1(O)C(=O)N(CN2CCOCC2)c2ccccc21)c1ccccc1` (stereo unspecified): the inhibition is 30.3% (active). The value for `COC(=O)CCC(=O)N1CCCC(CO)(Cc2ccccc2)C1` (stereo unspecified) was 3.17% (inactive); that for `OCC[C@H]1C[C@@H](O)[C@H](O)[C@]2(OCCCc3ccccc32)O1` was 5.04% (inactive).

Turning to `O=C(COc1ccc([N+](=O)[O-])cc1)Nc1cccc(C(=O)Nc2ccccc2C(=O)O)c1`, the inhibition was 52% (active). With `CCN(CC(=O)Nc1ccc(OC)cc1)C(=O)c1ccc(Cl)c(S(=O)(=O)N2CCCC2)c1` the figure was -15.2% (inactive); with `O=C(COC(=O)C1(c2ccc(F)cc2)CCCC1)N1CCNC1=O`, 7.82% (inactive); with `NC(=O)c1ccc(NC(=O)COC(=O)c2ccc([N+](=O)[O-])cc2)cc1`, -23.5% (inactive).

On to `CCNC(=O)c1cccc(NC(=O)C2CC(=O)N(CCc3ccccc3)C2)c1` (stereo unspecified), for which the inhibition was -18% (inactive). `CC(C)=C(NC(=O)c1ccccc1)C(=O)N/N=C(\C)c1ccccc1O`: the inhibition was 62.7% (active).

`CCCCNC(=O)Cn1nc(C)c(S(=O)(=O)N2CCOCC2)c1C`: the inhibition is 4.53% (inactive). With `CCc1ccc(-c2nn(-c3ccccc3C)cc2C(=O)N2CCN(C3CCS(=O)(=O)C3)CC2)cc1` (stereo unspecified) the figure was 3.49% (inactive); with `CCOC(=O)N1CCN(S(=O)(=O)c2ccc3c(c2)C(C)C(=O)N3)CC1` (stereo unspecified), -7.55% (inactive); with `Cc1cc(=O)oc2cc(OCCC[n+]3ccccc3)ccc12`, 13.4% (inactive). For `Cc1cc(C(=O)COc2ccc(Br)cc2F)c(C)n1C1CC1`, the inhibition is -10.6% (inactive). With `Cc1ccc(-c2nn(-c3ccccc3)cc2C(=O)NCCCN2CCCC2=O)cc1` the figure was -11.6% (inactive); with `Clc1ccc(C[n+]2cc(-c3ccccc3)n3c2CCC3)cc1`, -18.7% (inactive); with `COc1ccc(CCNC(=O)COc2ccc3c(c2)OCO3)cc1`, -6.03% (inactive).

As for `O=C1C=C(c2cccc(Cl)c2O)C[C@@H](c2ccc(F)cc2)C1`, the inhibition was 6% (inactive). With `N#C[C@]1(S(=O)(=O)c2ccccc2)C[C@@H]2ON=C(c3cccc(Br)c3)[C@@H]2C1` the figure was 41.5% (active); with `COCCCNC(=O)C1CC(=O)N(c2ccc(C)cc2)C1` (stereo unspecified), -5.47% (inactive); with `CC(Sc1nnc(-c2cccs2)n1C1CC1)C(=O)NCC1CCCO1` (stereo unspecified), 13.5% (inactive). With `CC(=O)c1cc(C#N)c(SCC(=O)C(C)(C)C)nc1C`, the inhibition is -15% (inactive).
